# Reference: ChEMBL document CHEMBL4513216, “Probing the Open Global Health Chemical Diversity Library for Multistage-Active Starting Points for Next-Generation Antimalarials” (ACS Infect Dis, 2020)
# Where “and” joins values, the source holds several entries; their conditions need not be identical. Identical values can stand only once. Screen size: about 68,000 compounds; about 2,700 (4%) showed an effect of 50% or more. Only a selection was taken, and strong results are over-represented in it overall.
# Test system: Plasmodium berghei
# Test: Screen against P. berghei liver stage (PbLuc), transformed with Luciferase, at 2uM
# Type: functional, HepG2
# Conditions: tested at 2 uM
Structure (SMILES),INHIBITION [%],INHIBITION (2 µM)
CCN(CC1CCOC1)C(=O)c1cccnc1N1CCOCC1 (centres undefined),53.03,–
CC(=O)N1CCc2nc(N3CCCC3)nc(C)c2C1,15.57,–
Cc1ccc(CN2CCCC23Cc2ccccc2CNC3=O)cc1 (centres undefined),-14.74,–
CCC(C)(CC(=O)OC)NC(=O)c1ccc(C(C)=O)cc1 (centres undefined),27.85,–
Cc1n[nH]cc1CNC1CCN(c2ccc(F)cc2)CC1,-13.72,–
CCCn1cc(Cl)c(C(=O)N2C[C@H]3CC(OC)C[C@H]3C2)n1 (some centres undefined),-13.75,–
O=C(NCCn1cc(Cl)cn1)C1CCN(C(=O)C2CC2)CC1,23.64,–
CC(C)CC(=O)NCc1cccc(OCCN(C)C2CCOCC2)c1,74.08,–
Cc1ccc(C)c(NC(=O)Cn2nc(C)c(C#N)c2N)c1,-15.17,–
Cn1cnc2c1CCN(CCCOc1ccc(C#N)cc1)C2,40.29,–
CCOC(=O)C(C)Nc1cccc(COCc2ccco2)c1 (centres undefined),-5.44,–
CCn1nc(C)c(NC(=O)CN2CCN(C(C)=O)CC2)c1C,53.77,–
Cc1cc(-c2nccs2)nc(C2CCN(Cc3ccc(F)cc3)CC2)n1,-12.17,–
COCc1cn(C2CCN(C(=O)Cc3ccsc3)CC2)nn1,53.98,–
CCc1nc(C)sc1CNC1CCN(Cc2ccccc2)C1 (centres undefined),26.74,–
Cc1ccccc1CN1CCC(NCC2CNc3ccnn3C2)CC1 (centres undefined),-4.7,–
COc1ccc(C(=O)N2CCOCC2c2[nH]ncc2C)cc1F (centres undefined),-53.71,–
CCc1nnc2n1CCN(Cc1csc(NC(C)=O)n1)C2,-5.09,–
CC(C)c1nnc(NC(=O)C2CSCN2C(=O)C2CCC2)s1 (centres undefined),-52.32,–
Cc1nc(C2CCCN(C(=O)c3c[nH]c(C(C)C)n3)C2)no1 (centres undefined),13.3,–
CN(Cc1ccsc1)C(=O)CN1CCOC(Cn2cccn2)C1 (centres undefined),62.46,–
CC1CCN(C(=O)Cn2cc(I)cn2)CC1,66.74,–
CC(C)=CCN1CCN(C(=O)CSc2ccccn2)[C@H]2CS(=O)(=O)C[C@H]21,64.9,–
CC(C)(C)n1ncc2c1NC(=O)CC2c1cccc(F)c1 (centres undefined),-10.58,–
CCc1nc(C2CCCN(C(=O)C3=NN(CC)C(=O)CC3)C2)no1 (centres undefined),53.19,–
Cc1nnc2n1CCN(CCOc1cccc(C#N)c1)C2,33.82,–

Structure (SMILES),INHIBITION [%],INHIBITION (2 µM)
CC(CCN1CCOCC1)NC(=O)c1cccc(C(F)(F)F)c1F (centres undefined),18.37,–
CCN(Cc1cnc(NCc2ccccc2)nc1)C1CCS(=O)(=O)C1 (centres undefined),-30.2,–
CC(C)n1c(C2CCCN(Cc3ccnn3C)C2)nc2ccccc21 (centres undefined),16.87,–
Cc1noc(Cl)c1CCC(=O)N1CCN(Cc2ccncc2)CC1,62.13,–
Cc1ccnc(C2CCN(C(=O)c3cnn(C)c3)CC2)n1,11.74,–
CC1(C(=O)NCc2cccnc2Oc2ccc(F)cc2F)CCCNC1 (centres undefined),-20.29,–
O=C1CC(c2ccncc2)c2c(sc3c2CCCC3)N1 (centres undefined),-5.89,–
CCc1nnsc1C(=O)N(C)Cc1nnc2n1CCC2,-8.74,–
CC(C)c1nn(C)c(N(C)C)c1CNCc1cccc(CN(C)C)c1,-36.7,–
Cc1ccc(CN2CCC3(CC2)NC(=O)CC3c2ccccc2)s1 (centres undefined),57.85,–
COCCCNC(=O)CN(C)C1CCCN(c2cccnn2)C1 (centres undefined),64.16,–
CC(C)(C)C(=O)N1CCCC1(C(=O)N1CCCC1)c1cnccn1 (centres undefined),33.56,–
CC(C)C1CN(Cc2c[nH]cn2)CCCN1CC1CC1 (centres undefined),-28.5,–
NC(=O)c1cc(C2CCCN(C(=O)CCc3ccccn3)C2)n[nH]1 (centres undefined),-0.71,–
CCc1c(C)nn2c(O)cc(C3CCN(C(=O)c4ccccn4)C3)nc12 (centres undefined),–,-16.2% and -18.64%
COCCNC(=O)[C@H]1C[C@@](CC(C)C)(C(=O)O)N(C)[C@H]1c1cccnc1,20.32,–
Cc1nc2c(C(=O)N[C@H]3C[C@H]4CN(C)CCN4C3)cccc2[nH]1,-51.5,–
O=C(COCC1CC1)N1CCCC(n2cccn2)C1 (centres undefined),-5.7,–
c1cncc(N2CCO[C@H]3CN(CC4CCOC4)C[C@H]32)c1 (some centres undefined),19.51,–
COc1cc(CNC(C)c2cccc(Cl)c2)cc(OC)c1OC (centres undefined),27.88,–
Fc1ccc(C2CN(CCc3ccncc3)CCO2)cc1 (centres undefined),13.26,–
Cc1noc(C)c1-c1cncc(C2CCCN2Cc2c[nH]cn2)n1 (centres undefined),28.23,–
O=C(CCN1CCCC1=O)Nc1cnn(-c2ccccc2Cl)c1,25.35,–
CC(C)C(=O)NCc1cc(Br)ccc1F,-64.91,–
Cc1ccc(CN2CCn3c(C(=O)N(C)C)cnc3C2)cc1,7.77,–
O=c1[nH]c2cn(-c3cccc(F)c3)c(=O)n2n1Cc1ccc(Cl)cc1,5.87,–

Structure (SMILES),INHIBITION [%],INHIBITION (2 µM)
O=C(CCc1cc2n(n1)CCCNC2)N1CCSCC1,-9.98,–
CCN1CCN(CC(O)c2ccc(Br)cc2)CC1 (centres undefined),63.46,–
NC(=O)NC1(C(=O)N2CCc3c(Cl)cccc3C2)CCCCC1,42.2,–
CN(CCc1cccs1)C(=O)Nc1cccc(S(C)(=O)=O)c1,-7.16,–
COCCN(Cc1nc2c(cnn2C)c(=O)[nH]1)C(C)COC (centres undefined),20.57,–
COC(=O)C1CCCN1C(=O)c1ccc(Br)cc1F (centres undefined),61.96,–
Cc1nnc(CN(Cc2ccc3c(c2)OCO3)C2CCC(C)CC2)o1 (centres undefined),-37.84,–
CCc1nc(CN(C)C2CCN(CCS(C)(=O)=O)C2)no1 (centres undefined),50.72,–
CCOCC(=O)N1C[C@@H](O)[C@H](NC(C)=O)C1,-24.98,–
Cc1c(C(=O)NC(C)C)nnn1-c1cccc(C(F)(F)F)c1,-8.75,–
C/C(NC(=O)c1cccs1)=C1\C(=O)C[C@@H]2[C@H]1C2(C)C,21.57,–
CC(NC(=O)CCCOc1ccccc1Cl)c1ccncc1 (centres undefined),-37.84,–
OCC1(Cc2ccc(Cl)cc2)CCN(Cc2ccccc2O)CC1,-58.31,–
O=S(=O)(NCC1OCCc2cn(CC3CCOCC3)nc21)C1CC1 (centres undefined),24.43,–
Cc1ccc(N2C[C@H](C(=O)NCC3CC3)[C@@H]3CCO[C@@H]3C2)nn1,-2.72,–
Cc1c(CCC(=O)N2CCCC2c2ccnc(N(C)C)c2)cnn1C (centres undefined),24.13,–
Cc1ccc(CN2CC[C@H]3CO[C@H](CN(C)C)[C@H]3C2)o1,-5.44,–
OC(CN1CCN(CCOCC(F)(F)F)CC1)c1ccccc1 (centres undefined),25.35,–
O=C1N(CC2CC2)CCC12CCCN(c1ncc(F)cn1)C2 (centres undefined),-14.61,–
Cc1nnc(SCCC(=O)N(C)Cc2c(F)cccc2Cl)[nH]1,21.97,–
COc1ccc(CCCN(C)C(=O)c2cc(Cl)c[nH]2)cc1OC,32.31,–
COCCN(Cc1cnn(C)c1)C(=O)C1COc2c(cccc2OC)C1 (centres undefined),72.05,–
CC(C)N1CCC(CC(=O)NCc2cc(O)ncn2)CC1,12.17,–
COCCn1cncc1CN1CCCC(C(=O)Cc2ccccc2)C1 (centres undefined),58.09,–
Cc1cccc(CN2C(=O)CCC23CCN(Cc2cccn2C)CC3)n1,17.39,–
O=c1[nH]c2cn(-c3ccc(F)cc3)c(=O)n2n1Cc1cccc(Cl)c1,58,–

Structure (SMILES),INHIBITION [%],INHIBITION (2 µM)
CN(Cc1cc2n(n1)CCN(C(=O)[C@H]1CCCO1)C2)Cc1nccs1,24.08,–
O=C(O)c1cc(C2=CCCCC2)cc(S(=O)(=O)NCc2ccccn2)c1,40.88,–
O=C(NCc1ccccc1Cn1cncn1)N1CCCC1,-9.49,–
Nc1nccnc1C1CN(C(=O)c2cnc(C3CC3)nc2)CCO1 (centres undefined),39.9,–
O=C(CCc1ccsc1)N1CCC(n2cc(CO)nn2)CC1,-25.13,–
CC(C)n1cnnc1CCNCc1cn(CCC(N)=O)c2ccccc12,-9.3,–
CCCc1cnc(C)nc1N1CCC(Cn2cc(CO)nn2)CC1,9.69,–
C1CCC(c2nn3c(C4CCCO4)nnc3s2)C1 (centres undefined),79.8,–
CCc1nnc(C(C)N2CCN(CCC(C)(C)C)CC2)o1 (centres undefined),38.97,–
CN(C)c1ncccc1N(C)C(=O)Cn1cc(-c2ccccc2)nn1,-34.37,–
O=C(CC1CCc2ccccc21)NC1(C(=O)O)CCCC1 (centres undefined),16.93,–
COc1ccccc1CC(=O)N1CCC(NCc2cccnc2)CC1,-135.87,–
CC(C)N1CCOCC2(CCN(c3cnccn3)CC2)C1,-10.43,–
CS(=O)(=O)N1CCO[C@@H]2CN(C(=O)COC3CCCC3)C[C@@H]2C1,17.4,–
Cc1nc(CN2CCC(C(=O)O)(n3ccc(-c4ccco4)n3)CC2)co1,-26.72,–
c1ccc(-c2nccc(N3CCc4c(ncn4C4CC4)C3)n2)cc1,24.51,–
Cc1cc2c(cc1Cl)C=CC1(CCN(C(=O)N3CCOCC3)CC1)O2,57.47,–
CN(CCCOc1ccccc1Cl)C(=O)CN1CCNC1=O,-9.33,–
CN1C[C@@H](N)C[C@H]1c1nc(-c2ccc3c(c2)OCO3)no1,28.2,–
COc1ccc2c(ccn2CCC(=O)NCc2ccc(C(=O)O)cc2)c1,42.94,–
O=C(c1c[nH]c2ccccc2c1=O)N1CCSCC1,40.47,–
CCC(NC(=O)c1cnc(N(C)C)nc1C)c1ccc(S(C)(=O)=O)cc1 (centres undefined),70.81,–
CCc1nn(C)c2[nH]nc(NC(=O)c3cccnc3OCC(C)C)c12,5.94,–
O=C(Nc1cccnc1)[C@H]1C[C@H]2OCC[C@H]2N(Cc2ccc(F)cc2)C1,26.62,–
Cc1cc(C)c2ncn(CCOCCO)c(=O)c2c1,24.55,–
CCOc1ccc(Cl)c(C(=O)NCc2ccc(C(=O)NC)cc2)n1,23.92,–
